Assay [1] concerns Vero E6 infected with SARS-CoV-2. Description: morphology score (similarity to uninfected cells); higher = more like uninfected cells. To be noted: 24 h.
For assay [2] the test system is unchanged. Description: SARS-CoV-2 infection rate relative to infected DMSO; higher = more infection, active = 60 or less. Conditions: 24 h.

For the molecule `O=C(Nc1nc2ccc(NC(=O)C34CC5CC(CC(C5)C3)C4)cc2s1)c1ccccc1` (0.833333 µM), the morphology score in assay [1] was -0.0802. Besides, the SARS-CoV-2 infection rate in assay [2] is 105% (inactive).
In turn, `N[C@@H](CCC(=O)N[C@@H](CSN=O)C(=O)NCC(=O)O)C(=O)O` [S-nitrosoglutathione] (10 µM) registered a morphology score in assay [1] of 0.164. Moreover, the SARS-CoV-2 infection rate in assay [2] was 104% (inactive).
For `CN(C)CCOc1cc(-c2cn[nH]c2)ccc1NC(=O)C1COc2ccccc2O1` (stereo unspecified) (0.833333 µM) the same measures were 0.294 and 76.5% (inactive).
As to `OCCCNc1cc(-c2ccnc(Nc3cccc(Cl)c3)n2)ccn1` (10 µM), the morphology score in assay [1] is -0.158. In assay [2], the SARS-CoV-2 infection rate is 98% (inactive).
For `Cc1ccc(NC(=O)c2cccc(C(C)(C)C#N)c2)cc1Nc1ccc2ncn(C)c(=O)c2c1` (0.833333 µM) the same measures were -0.0585 and 93.5% (inactive).
With `Cn1c(COP(=O)(NCCBr)NCCBr)cnc1[N+](=O)[O-]` (10 µM), the morphology score in assay [1] came to 0.0413. Moreover, in assay [2], the SARS-CoV-2 infection rate is 106% (inactive).
Take `c1ccc([C@H]2CNCc3ccccc32)cc1` [4-phenyl-1,2,3,4-tetrahydroisoquinoline] (10 µM): the morphology score in assay [1] was -0.263. In addition, the SARS-CoV-2 infection rate in assay [2] was 114% (inactive).
On to `COc1cc(Br)c(S(=O)(=O)Nc2ccc(Cl)c(O[C@@H]3CCN(C)C3)c2)cc1OC` (10 µM), for which, in assay [1], the morphology score was -0.105. Moreover, in assay [2], the SARS-CoV-2 infection rate was 102% (inactive).
For `Cn1cc(C[C@@H](N)C(=O)O)c2ccccc21` [indoximod] (10 µM), in that order: 0.183 and 110% (inactive).
`O[C@@H]1[C@H](O)[C@@H](CCl)O[C@H]1n1cnc2c(NC3CC4CCC3C4)ncnc21` (mixture of isomers) [5'-chloro-5'-deoxy-ENBA-(+/-)] (10 µM) yielded a morphology score in assay [1] of 0.0934. Further, the SARS-CoV-2 infection rate in assay [2] is 104% (inactive).
For `O=C(O)C[C@H](O)C[C@H](O)/C=C/c1c(C2CC2)nc2ccccc2c1-c1ccc(F)cc1` [pitavastatin] (10 µM) the same measures were -0.127 and 115% (inactive).
For `COc1ccc2c(OCc3nnc4ccc(-c5ccccc5)nn34)ccnc2c1` (10 µM), in that order: 0.0318 and 110% (inactive).
For `O=C(CCc1ccncc1)NNC(=O)N1Cc2ccccc2Oc2ccc(Cl)cc21` (10 µM), in that order: -0.103 and 108% (inactive).
For `CO[C@H]1C[C@H](O[C@@H]2/C(C)=C/C[C@@H]3C[C@@H](C[C@]4(CC[C@H](C)[C@@H](C5CCCCC5)O4)O3)OC(=O)[C@@H]3C=C(C)/C(=N/O)[C@H]4OC/C(=C\C=C\[C@@H]2C)[C@]43O)O[C@@H](C)[C@@H]1O` [selamectin] (10 µM), in assay [1], the morphology score was found to be 0.602. In addition, in assay [2], the SARS-CoV-2 infection rate was 71% (inactive).
In assay [1], `COc1cc2c(NC3CCN(C4CCCCC4)CC3)nc(N3CCCN(C(C)C)CC3)nc2cc1OCCCN1CCCCC1` (10 µM) registered a morphology score of 0.458. In assay [2], the SARS-CoV-2 infection rate was 52% (active).
For `COc1cc(N)c(Cl)cc1C(=O)CCC1CCN(CCNS(C)(=O)=O)CC1` (10 µM), in that order: 0.0872 and 97.5% (inactive).
For `C(=C\c1ccccc1)/CN1CCN(CCOC(c2ccccc2)c2ccccc2)CC1` (10 µM), in that order: 0.33 and 82.5% (inactive).
For `N#Cc1ccc2[nH]cc(CCCCN3CCN(c4ccc5oc(C(N)=O)cc5c4)CC3)c2c1` [vilazodone] (0.833333 µM) the same measures were 0.0471 and 102% (inactive).
For `CC(C)C[C@H](NC(=O)CNC(=O)c1cc(Cl)ccc1Cl)B(O)O` [ixazomib] (0.833333 µM), the morphology score in assay [1] was -0.0337. The SARS-CoV-2 infection rate in assay [2] is 93.5% (inactive).
`CC[C@]1(O)C[C@@H]2CN(CCc3c([nH]c4ccccc34)[C@@](C(=O)OC)(c3cc4c(cc3OC)N(C)[C@H]3[C@@](O)(C(=O)OC)[C@H](OC(C)=O)[C@]5(CC)C=CCN6CC[C@]43[C@@H]65)C2)C1` [Vinblastine (sulfate)] (0.833333 µM): in assay [1], the morphology score is -0.0326. For the same molecule, the SARS-CoV-2 infection rate in assay [2] is 102% (inactive).
For `CCCC(=O)O[C@]1(C(=O)COC(C)=O)CC[C@H]2[C@@H]3C[C@H](F)C4=CC(=O)C=C[C@]4(C)[C@@]3(F)[C@@H](O)C[C@@]21C` [difluprednate] (10 µM), in that order: 0.215 and 100% (inactive).
On to `COc1ccc2[nH]c(C(=O)c3ccccc3)cc2c1` (0.833333 µM), for which the morphology score in assay [1] was -0.112. In addition, in assay [2], the SARS-CoV-2 infection rate was 110% (inactive).
For `CC(C)COC(=O)c1ccc(N)cc1` [isobutamben] (10 µM), in that order: 0.0167 and 106% (inactive).
For `N=C(N)NCCC[C@@H](NC(=O)[C@@H]1CCCN1C(=O)[C@@H]1CSSCCC(=O)N[C@@H](Cc2ccc(O)cc2)C(=O)N[C@@H](Cc2ccccc2)C(=O)N[C@@H](CCC(N)=O)C(=O)N[C@@H](CC(N)=O)C(=O)N1)C(=O)NCC(N)=O` [desmopressin-acetate] (10 µM) the same measures were 0.0379 and 97.5% (inactive).
Molecule `CC1(C)CNc2cc(NC(=O)c3cccnc3NCc3ccncc3)ccc21` [motesanib] (10 µM) returned a morphology score in assay [1] of 0.196. Besides, in assay [2], the SARS-CoV-2 infection rate is 108% (inactive).
In turn, `NC(=O)NO` [hydroxyurea] (10 µM) gave a morphology score in assay [1] of 0.223. Moreover, the SARS-CoV-2 infection rate in assay [2] is 100% (inactive).
For the molecule `CCCCCCCCCCCCCCCCCCCCCC(=O)Nc1ccn([C@@H]2O[C@H](CO)[C@@H](O)[C@@H]2O)c(=O)n1` [enocitabine] (10 µM), the morphology score in assay [1] is 0.135. Moreover, in assay [2], the SARS-CoV-2 infection rate was 94.5% (inactive).
For `COc1c(O[C@@H]2O[C@H](CO)[C@@H](O)[C@H](O)[C@H]2O)cc2c(c1OC)-c1ccc(SC)c(=O)cc1[C@@H](NC(C)=O)CC2` [thiocolchicoside] (10 µM), in that order: -0.00288 and 114% (inactive).
